Test results from PubChem BioAssay (NCI).
This is part of a sample that, as a whole, favours compounds with a hit. Of some 83,000 tested, about 20% had one in any assay.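 96-well plates, one dose, 48 hours. Percent growth reported; active if below 10.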 Active and inactive are the calls of the source.

Legend:
Test in all cases: NCI-60 one-dose screen, 48 h (100 = growth as untreated, 0 = no growth, -100 = all killed)
Details in all cases: 10 µM unless noted
[1] = system: T-47D breast
[2] = system: BT-549 breast
[3] = system: MDA-MB-435 melanoma
[4] = system: SW-620 colon
[5] = system: MCF7 breast
[6] = system: HCT-116 colon
[7] = system: HCC-2998 colon
[8] = system: KM12 colon

Measured: growth

CCCCC(=O)Nc1nc2ccc(SCCC)cc2s1
inactive: [1] 48% | [2] 40.6% | [4] 34.6% | [5] 35% | [6] 31.1% | [7] 77.1% | [8] 34.1%
active: [3] 4.42%

O=c1cc(Cl)[nH]c(=O)[nH]1
inactive: [1] 95.1% | [2] 103% | [3] 111% | [4] 106% | [5] 92.5% | [6] 101% | [7] 93.5% | [8] 105%

C=C1C(=O)O[C@H]2[C@H]1CC/C(COC(=O)c1ccc(Cl)nc1)=C\CC[C@@]1(C)O[C@@H]21
active: [1] -31.1% | [4] -45.2% | [5] 7.96% | [6] -80.6%
inactive: [2] 10.3% | [3] 14.6% | [7] 95.5% | [8] 82.8%

COc1ccc(-n2c(-c3ccc(NC(=O)CCCl)cc3)nnc2-c2cc(OC)c(OC)c(OC)c2)cc1
inactive: [1] 25.3% | [2] 66.6% | [3] 54.9% | [4] 54.5% | [5] 23.2% | [6] 35.7% | [7] 43.2% | [8] 15.4%

Nc1nc(-c2cc3c(cc2Cl)NC(=O)/C3=C/c2ccccc2)cs1
inactive: [2] 55.7% | [3] 24.4% | [4] 40.4% | [6] 14.5% | [7] 58% | [8] 45.5%
active: [1] 7.52% | [5] 7.09%

C=C1c2c(Cl)ccc(O)c2C(O)=C2C(=O)[C@]3(O)C(O)=C(C(N)=O)C(=O)[C@@H](N(C)C)[C@@H]3[C@@H](O)[C@H]12
active: [2] -19.7% | [6] 2.75% | [7] 8.18% | [8] 1.27%
inactive: [1] 21.8% | [3] 12.7% | [4] 16.4% | [5] 29.8%

O=C(NC(=S)Nc1ccc(Cl)cc1)c1ccccc1
inactive: [1] 105% | [2] 131% | [3] 96.9% | [4] 109% | [5] 59.2% | [6] 92.5% | [7] 106% | [8] 124%

CN(C)CCNc1nc2ccccc2c2c(=O)c3ccccc3sc12
inactive: [1] 49% | [2] 74.4% | [8] 18.5%
active: [3] 8.44% | [4] -54% | [5] -46.9% | [6] -9.31% | [7] -11.3%

O=C(Nc1ccc(-n2ccc3c(NC(=O)c4ccccc4)ncnc32)cc1)Nc1cccc(Cl)c1Cl
inactive: [1] 42.8% | [2] 49.2% | [4] 11.5% | [7] 64.6% | [8] 20.7%
active: [3] -4.29% | [5] 2.07% | [6] -25.4%

NC(=O)C1=C[C@H]2[C@H]3C=C[C@@]2(O)C(=O)O[C@@H]3O1
inactive: [1] 38.2% | [2] 64.2% | [3] 36.9% | [4] 40.3% | [5] 21.6% | [6] 18.4% | [7] 91.6% | [8] 84.9%

CCN(CC)CC(=O)Nc1c(C)cccc1C
inactive: [1] 107% | [2] 97.3% | [3] 104% | [4] 106% | [5] 97% | [6] 96.1% | [7] 114% | [8] 113%

COc1ccc2c(c1)C(=O)/C(=C/c1ccc(OCC(=O)c3ccc(Cl)cc3)cc1)O2
inactive: [1] 72.2% | [2] 80.5% | [3] 92.8% | [4] 14.2% | [5] 104% | [6] 30.1% | [7] 21.2% | [8] 104%

Cl[C@@H]1CCO[C@H](c2cc3ccccc3c3ccccc23)C1
inactive: [1] 99.5% | [2] 87.4% | [3] 101% | [4] 95.4% | [5] 97.5% | [6] 90.3% | [7] 94.8% | [8] 100%

CCC(CC(C)C)Nc1ccc(NC(CC)CC(C)C)cc1 (stereo unspecified)
inactive: [1] 69.2% | [2] 97.1% | [3] 107% | [4] 84.2% | [5] 89.5% | [6] 59.2% | [7] 95.6% | [8] 63.2%

CCCCCn1ncc(-c2c(O)c(O)cc3c(O)c(-c4c(C)cc5c(-c6cnn(CCCCC)n6)c(O)c(O)cc5c4O)c(C)cc23)n1
active: [1] -5.48% | [2] 7.18% | [5] 4.84% | [6] 3.24% | [7] 0.112% | [8] 4.29%
inactive: [3] 17.1% | [4] 18.5%

Cc1c(F)cccc1NC(=O)c1sc2nc3c(cc2c1N)CCCCC3
active: [3] 9.59%
inactive: [1] 63.6% | [2] 73.6% | [4] 25% | [5] 14.8% | [6] 49.8% | [7] 75.8% | [8] 34.8%

COC1=C(OC)C(=O)C=CC1=O
inactive: [1] 99.5% | [2] 94.4% | [3] 116% | [4] 77.8% | [5] 94.3% | [6] 64.4% | [7] 125% | [8] 104%

O=C(/C=C/c1ccccc1)Oc1ccc(/C=C/c2cc(OC(=O)/C=C/c3ccccc3)cc(OC(=O)/C=C/c3ccccc3)c2)cc1
inactive: [1] 81.9% | [2] 102% | [3] 101% | [4] 99.6% | [5] 103% | [6] 96.3% | [7] 104% | [8] 103%

COc1cc(/C=C/C(=O)c2c(C)[n+]([O-])c3ccccc3[n+]2[O-])ccc1O
inactive: [1] 111% | [2] 89.5% | [3] 78.6% | [4] 92.9% | [5] 93% | [6] 91.2% | [7] 116% | [8] 108%

COc1ccc(C(=O)NC(=O)Nc2ccc3c(c2)NC(=O)/C3=C\c2[nH]c(C)c(C(=O)O)c2C)cc1
inactive: [1] 45.3% | [2] 89% | [3] 85.2% | [4] 52.6% | [5] 75% | [6] 48.1% | [7] 97.7% | [8] 17.8%

C#C[C@@]1(O)[C@@H](CO)O[C@@H](n2cc(Br)c3c(Cl)ccnc32)[C@@H]1O
inactive: [2] 22.6% | [3] 56.7% | [4] 14.5% | [6] 23.1% | [7] 37% | [8] 65%
active: [1] -17.8% | [5] 1.48%

CNCCCOc1c(Br)cc(CCNC(=O)/C(Cc2ccc(OC)c(Br)c2)=N/O)cc1Br
inactive: [1] 54.7% | [2] 56.8% | [3] 41% | [4] 41% | [5] 19% | [6] 19.8% | [7] 46% | [8] 42.1%

COc1ccc(NC(=O)COCCOCCNC[C@@H]2C(=O)O[C@H]3[C@H]2CC/C(COC(=O)OC/C2=C/CC[C@@]4(C)O[C@H]4[C@H]4OC(=O)[C@@H](CN(C)C)[C@@H]4CC2)=C\CC[C@@]2(C)O[C@@H]32)c(O)c1C(N)=O
inactive: [1] 15.8% | [2] 56.8% | [3] 49.6% | [5] 19.4% | [7] 106% | [8] 79.3%
active: [4] -6.42% | [6] -38.6%

C=CCn1c(SCC(=O)Nc2ccc(C(=O)/C=C/c3cc(OC)c(OC)c(OC)c3)cc2)nnc1-c1ccc(OC)cc1
active: [1] -2.4% | [2] -23.8% | [3] -38.1% | [4] -6.73% | [5] 0.763% | [6] -29.4% | [7] -65.8% | [8] -33.7%

CN(C)CCS(=O)(=O)Nc1cc(-c2ccc3ncnc(Nc4ccc(F)c(Cl)c4)c3c2)cnc1Cl
active: [1] -27% | [2] -17.9% | [3] -47.6% | [4] -22.7% | [5] 8.88% | [6] -21.5% | [7] -83.7% | [8] -56.3%

COC(=O)c1oc2c(C(C)=O)c(OCCN3CCCCC3)ccc2c1C
inactive: [1] 129% | [2] 130% | [3] 80.8% | [4] 103% | [5] 105% | [6] 89.7% | [7] 113% | [8] 102%

CCc1c2cc(Cl)ccc2n2cc(Cc3ccccc3)[nH]c(=O)c12
inactive: [1] 104% | [2] 101% | [3] 102% | [4] 99.4% | [7] 97.1% | [8] 98%

C[C@H]1C=C(C[C@@H](O)CC#CC#CCCCCC[C@@H](O)[C@H]2CCC(=O)O2)C(=O)O1
inactive: [1] 92.8% | [2] 112% | [3] 111% | [4] 103% | [5] 115% | [6] 83.2% | [7] 105% | [8] 110%

NC(N)=N/N=C/c1ccc([N+](=O)[O-])cc1
inactive: [1] 98.7% | [2] 85.5% | [3] 112% | [4] 94.1% | [5] 93.1% | [6] 90.6% | [7] 99.9% | [8] 103%

Nn1c(SCC(=O)Nc2cc(Cl)c(Cl)cc2Cl)nnc1-c1cc(F)c(Cl)cc1Cl
inactive: [1] 97.5% | [2] 87.4% | [3] 91.2% | [4] 106% | [5] 78.8% | [6] 91.2% | [7] 139% | [8] 110%

COc1ccccc1N1CCN(CCCOc2ccc(OCCCN3CCN(c4ccccc4OC)CC3)c(C(=O)c3cc(OC)c(OC)c(OC)c3)c2)CC1
inactive: [1] 104% | [2] 96.3% | [3] 122% | [4] 102% | [5] 95.1% | [6] 111% | [7] 107% | [8] 113%
